Assay results: the supplement of paper PMC11732987, “Enantioselective OTUD7B fragment discovery through chemoproteomics screening and high-throughput optimisation” (Communications Chemistry, 2025)

Legend:
Test in all cases: log2 ratio of Biotin-Ahx-Ub-VS probe labelling (fragment/DMSO); higher = less target engagement (more negative = stronger competition), active = hit call of the paper (q ≤ 0.05, log2 ratio ≤ -1)
Settings in all cases: compound concentration: 200 uM; treatment time: 3 h
[1] = target: USP34 (UniProt Q70CQ2)
In short: (§1)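 HEK293T lysate in Tris/CHAPS/IGEPAL buffer with protease inhibitors (495 µg per sample) was given fragment at 200 µM or vehicle for 3 h, in triplicate. It then received Biotin-Ahx-Ub-VS at 0.5 µM final for 1 h. Labelled DUBs were NeutrAvidin-enriched, digested with LysC and trypsin, and run by diaPASEF LC-MS/MS. Values are average log2 fragment/vehicle ratios by unpaired t-test on global-median-normalised Spectronaut quantities of proteins with ≥2 unique peptides.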

[2] = target: T1, USP36 (UniProt Q9P275)
T1 sequence (whole entry): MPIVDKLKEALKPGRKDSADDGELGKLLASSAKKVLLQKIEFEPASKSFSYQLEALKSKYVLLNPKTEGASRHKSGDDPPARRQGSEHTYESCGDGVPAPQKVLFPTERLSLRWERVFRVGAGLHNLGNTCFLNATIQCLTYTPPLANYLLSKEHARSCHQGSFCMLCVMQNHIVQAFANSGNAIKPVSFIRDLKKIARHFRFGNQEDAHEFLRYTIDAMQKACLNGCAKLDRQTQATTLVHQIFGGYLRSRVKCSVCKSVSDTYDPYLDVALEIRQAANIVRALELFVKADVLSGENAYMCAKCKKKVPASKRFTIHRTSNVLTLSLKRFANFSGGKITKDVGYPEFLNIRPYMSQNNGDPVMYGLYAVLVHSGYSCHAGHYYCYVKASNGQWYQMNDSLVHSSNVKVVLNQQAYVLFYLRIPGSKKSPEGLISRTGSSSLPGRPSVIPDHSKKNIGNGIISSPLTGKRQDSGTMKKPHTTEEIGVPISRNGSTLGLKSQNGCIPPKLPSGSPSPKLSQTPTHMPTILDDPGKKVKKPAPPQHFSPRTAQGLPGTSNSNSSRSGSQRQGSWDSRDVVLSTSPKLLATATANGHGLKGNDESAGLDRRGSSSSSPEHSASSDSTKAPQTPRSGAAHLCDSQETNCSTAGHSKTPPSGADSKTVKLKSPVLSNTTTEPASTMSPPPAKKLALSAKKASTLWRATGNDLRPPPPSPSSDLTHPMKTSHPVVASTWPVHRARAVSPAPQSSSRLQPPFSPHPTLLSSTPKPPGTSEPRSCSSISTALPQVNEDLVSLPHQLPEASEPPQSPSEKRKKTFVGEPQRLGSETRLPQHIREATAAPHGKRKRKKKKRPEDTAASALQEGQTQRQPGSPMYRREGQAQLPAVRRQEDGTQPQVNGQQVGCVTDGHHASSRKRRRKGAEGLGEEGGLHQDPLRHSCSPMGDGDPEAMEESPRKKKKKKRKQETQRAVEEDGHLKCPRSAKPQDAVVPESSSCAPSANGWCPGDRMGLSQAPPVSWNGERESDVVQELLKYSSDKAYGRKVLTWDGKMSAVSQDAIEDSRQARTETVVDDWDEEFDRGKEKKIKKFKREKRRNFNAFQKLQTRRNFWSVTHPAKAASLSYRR
In short: as §1

[3] = target: T2, USP38 (UniProt Q8NB14)
T2 sequence (whole entry): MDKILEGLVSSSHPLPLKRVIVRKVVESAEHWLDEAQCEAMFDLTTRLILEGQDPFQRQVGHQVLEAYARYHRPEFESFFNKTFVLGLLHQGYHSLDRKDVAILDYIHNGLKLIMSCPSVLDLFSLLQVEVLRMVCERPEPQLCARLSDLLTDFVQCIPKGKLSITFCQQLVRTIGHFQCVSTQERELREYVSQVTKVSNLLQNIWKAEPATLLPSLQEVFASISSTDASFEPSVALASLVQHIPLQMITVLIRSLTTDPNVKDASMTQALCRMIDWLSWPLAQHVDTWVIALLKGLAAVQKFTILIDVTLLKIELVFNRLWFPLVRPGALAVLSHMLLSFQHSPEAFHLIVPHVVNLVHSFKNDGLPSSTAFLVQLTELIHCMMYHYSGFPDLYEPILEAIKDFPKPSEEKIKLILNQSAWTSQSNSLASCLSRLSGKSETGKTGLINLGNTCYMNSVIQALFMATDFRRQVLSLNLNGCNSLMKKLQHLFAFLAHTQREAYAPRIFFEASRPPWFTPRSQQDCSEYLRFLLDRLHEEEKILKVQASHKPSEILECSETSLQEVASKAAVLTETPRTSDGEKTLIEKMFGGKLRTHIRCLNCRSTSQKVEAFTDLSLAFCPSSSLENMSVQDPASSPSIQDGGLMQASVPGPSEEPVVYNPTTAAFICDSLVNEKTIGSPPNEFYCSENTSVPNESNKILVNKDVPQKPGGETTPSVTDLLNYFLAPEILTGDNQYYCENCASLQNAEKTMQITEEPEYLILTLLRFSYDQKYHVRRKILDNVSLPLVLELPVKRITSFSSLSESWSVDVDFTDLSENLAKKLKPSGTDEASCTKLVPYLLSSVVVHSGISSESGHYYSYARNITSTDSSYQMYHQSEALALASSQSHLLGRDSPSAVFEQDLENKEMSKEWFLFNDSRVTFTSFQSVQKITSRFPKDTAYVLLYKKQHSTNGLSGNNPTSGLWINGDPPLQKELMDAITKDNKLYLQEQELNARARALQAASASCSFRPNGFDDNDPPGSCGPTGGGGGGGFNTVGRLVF
In short: as §1

[4] = target: T3, USP39 (UniProt Q53GS9)
T3 sequence (whole entry): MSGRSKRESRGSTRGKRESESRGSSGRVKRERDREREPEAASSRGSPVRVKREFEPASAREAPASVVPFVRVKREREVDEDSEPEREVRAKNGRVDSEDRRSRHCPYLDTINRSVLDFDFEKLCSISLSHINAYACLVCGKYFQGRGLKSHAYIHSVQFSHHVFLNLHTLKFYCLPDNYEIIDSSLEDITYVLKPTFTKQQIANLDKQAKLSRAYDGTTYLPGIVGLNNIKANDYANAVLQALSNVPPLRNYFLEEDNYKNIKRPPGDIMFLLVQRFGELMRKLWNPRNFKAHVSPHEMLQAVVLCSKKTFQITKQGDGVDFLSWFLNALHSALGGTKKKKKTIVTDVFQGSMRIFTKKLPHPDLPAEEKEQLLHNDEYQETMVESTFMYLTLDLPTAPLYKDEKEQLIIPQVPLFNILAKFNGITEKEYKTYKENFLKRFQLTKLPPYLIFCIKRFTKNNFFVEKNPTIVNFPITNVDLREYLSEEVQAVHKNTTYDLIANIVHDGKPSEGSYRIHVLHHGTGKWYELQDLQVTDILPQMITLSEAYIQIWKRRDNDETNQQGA
In short: as §1

[5] = target: T4, USP4 (UniProt Q13107)
T4 sequence (whole entry): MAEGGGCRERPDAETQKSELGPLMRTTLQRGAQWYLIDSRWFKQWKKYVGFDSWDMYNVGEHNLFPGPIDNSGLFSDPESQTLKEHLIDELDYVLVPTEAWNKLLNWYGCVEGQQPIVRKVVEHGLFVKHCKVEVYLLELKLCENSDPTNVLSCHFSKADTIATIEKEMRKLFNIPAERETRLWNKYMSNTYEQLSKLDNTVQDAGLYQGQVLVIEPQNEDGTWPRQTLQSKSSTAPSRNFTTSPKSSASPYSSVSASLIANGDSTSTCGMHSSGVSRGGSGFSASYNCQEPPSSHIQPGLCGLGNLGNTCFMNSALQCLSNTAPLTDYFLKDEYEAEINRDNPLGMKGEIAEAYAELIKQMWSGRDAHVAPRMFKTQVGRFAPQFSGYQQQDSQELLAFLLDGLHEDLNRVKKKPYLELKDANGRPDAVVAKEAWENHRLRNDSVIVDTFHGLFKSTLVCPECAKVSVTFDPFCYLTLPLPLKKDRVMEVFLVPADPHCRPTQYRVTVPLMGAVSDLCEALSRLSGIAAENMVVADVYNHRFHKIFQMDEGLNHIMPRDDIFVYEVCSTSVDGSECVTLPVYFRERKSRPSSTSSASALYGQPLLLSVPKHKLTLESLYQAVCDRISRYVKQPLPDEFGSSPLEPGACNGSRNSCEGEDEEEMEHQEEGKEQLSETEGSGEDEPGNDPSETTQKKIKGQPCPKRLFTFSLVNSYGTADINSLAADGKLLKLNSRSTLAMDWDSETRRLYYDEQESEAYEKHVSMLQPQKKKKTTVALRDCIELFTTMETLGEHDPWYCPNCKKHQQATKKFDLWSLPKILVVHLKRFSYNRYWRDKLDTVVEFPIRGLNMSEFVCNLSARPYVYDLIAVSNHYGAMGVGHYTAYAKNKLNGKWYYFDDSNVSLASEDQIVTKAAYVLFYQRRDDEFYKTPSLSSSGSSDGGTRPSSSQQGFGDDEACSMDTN
In short: as §1

Measured: log2 ratio of Biotin-Ahx-Ub-VS probe labelling

Chain of USP34 (Q70CQ2 whole entry, the tested form may be a part): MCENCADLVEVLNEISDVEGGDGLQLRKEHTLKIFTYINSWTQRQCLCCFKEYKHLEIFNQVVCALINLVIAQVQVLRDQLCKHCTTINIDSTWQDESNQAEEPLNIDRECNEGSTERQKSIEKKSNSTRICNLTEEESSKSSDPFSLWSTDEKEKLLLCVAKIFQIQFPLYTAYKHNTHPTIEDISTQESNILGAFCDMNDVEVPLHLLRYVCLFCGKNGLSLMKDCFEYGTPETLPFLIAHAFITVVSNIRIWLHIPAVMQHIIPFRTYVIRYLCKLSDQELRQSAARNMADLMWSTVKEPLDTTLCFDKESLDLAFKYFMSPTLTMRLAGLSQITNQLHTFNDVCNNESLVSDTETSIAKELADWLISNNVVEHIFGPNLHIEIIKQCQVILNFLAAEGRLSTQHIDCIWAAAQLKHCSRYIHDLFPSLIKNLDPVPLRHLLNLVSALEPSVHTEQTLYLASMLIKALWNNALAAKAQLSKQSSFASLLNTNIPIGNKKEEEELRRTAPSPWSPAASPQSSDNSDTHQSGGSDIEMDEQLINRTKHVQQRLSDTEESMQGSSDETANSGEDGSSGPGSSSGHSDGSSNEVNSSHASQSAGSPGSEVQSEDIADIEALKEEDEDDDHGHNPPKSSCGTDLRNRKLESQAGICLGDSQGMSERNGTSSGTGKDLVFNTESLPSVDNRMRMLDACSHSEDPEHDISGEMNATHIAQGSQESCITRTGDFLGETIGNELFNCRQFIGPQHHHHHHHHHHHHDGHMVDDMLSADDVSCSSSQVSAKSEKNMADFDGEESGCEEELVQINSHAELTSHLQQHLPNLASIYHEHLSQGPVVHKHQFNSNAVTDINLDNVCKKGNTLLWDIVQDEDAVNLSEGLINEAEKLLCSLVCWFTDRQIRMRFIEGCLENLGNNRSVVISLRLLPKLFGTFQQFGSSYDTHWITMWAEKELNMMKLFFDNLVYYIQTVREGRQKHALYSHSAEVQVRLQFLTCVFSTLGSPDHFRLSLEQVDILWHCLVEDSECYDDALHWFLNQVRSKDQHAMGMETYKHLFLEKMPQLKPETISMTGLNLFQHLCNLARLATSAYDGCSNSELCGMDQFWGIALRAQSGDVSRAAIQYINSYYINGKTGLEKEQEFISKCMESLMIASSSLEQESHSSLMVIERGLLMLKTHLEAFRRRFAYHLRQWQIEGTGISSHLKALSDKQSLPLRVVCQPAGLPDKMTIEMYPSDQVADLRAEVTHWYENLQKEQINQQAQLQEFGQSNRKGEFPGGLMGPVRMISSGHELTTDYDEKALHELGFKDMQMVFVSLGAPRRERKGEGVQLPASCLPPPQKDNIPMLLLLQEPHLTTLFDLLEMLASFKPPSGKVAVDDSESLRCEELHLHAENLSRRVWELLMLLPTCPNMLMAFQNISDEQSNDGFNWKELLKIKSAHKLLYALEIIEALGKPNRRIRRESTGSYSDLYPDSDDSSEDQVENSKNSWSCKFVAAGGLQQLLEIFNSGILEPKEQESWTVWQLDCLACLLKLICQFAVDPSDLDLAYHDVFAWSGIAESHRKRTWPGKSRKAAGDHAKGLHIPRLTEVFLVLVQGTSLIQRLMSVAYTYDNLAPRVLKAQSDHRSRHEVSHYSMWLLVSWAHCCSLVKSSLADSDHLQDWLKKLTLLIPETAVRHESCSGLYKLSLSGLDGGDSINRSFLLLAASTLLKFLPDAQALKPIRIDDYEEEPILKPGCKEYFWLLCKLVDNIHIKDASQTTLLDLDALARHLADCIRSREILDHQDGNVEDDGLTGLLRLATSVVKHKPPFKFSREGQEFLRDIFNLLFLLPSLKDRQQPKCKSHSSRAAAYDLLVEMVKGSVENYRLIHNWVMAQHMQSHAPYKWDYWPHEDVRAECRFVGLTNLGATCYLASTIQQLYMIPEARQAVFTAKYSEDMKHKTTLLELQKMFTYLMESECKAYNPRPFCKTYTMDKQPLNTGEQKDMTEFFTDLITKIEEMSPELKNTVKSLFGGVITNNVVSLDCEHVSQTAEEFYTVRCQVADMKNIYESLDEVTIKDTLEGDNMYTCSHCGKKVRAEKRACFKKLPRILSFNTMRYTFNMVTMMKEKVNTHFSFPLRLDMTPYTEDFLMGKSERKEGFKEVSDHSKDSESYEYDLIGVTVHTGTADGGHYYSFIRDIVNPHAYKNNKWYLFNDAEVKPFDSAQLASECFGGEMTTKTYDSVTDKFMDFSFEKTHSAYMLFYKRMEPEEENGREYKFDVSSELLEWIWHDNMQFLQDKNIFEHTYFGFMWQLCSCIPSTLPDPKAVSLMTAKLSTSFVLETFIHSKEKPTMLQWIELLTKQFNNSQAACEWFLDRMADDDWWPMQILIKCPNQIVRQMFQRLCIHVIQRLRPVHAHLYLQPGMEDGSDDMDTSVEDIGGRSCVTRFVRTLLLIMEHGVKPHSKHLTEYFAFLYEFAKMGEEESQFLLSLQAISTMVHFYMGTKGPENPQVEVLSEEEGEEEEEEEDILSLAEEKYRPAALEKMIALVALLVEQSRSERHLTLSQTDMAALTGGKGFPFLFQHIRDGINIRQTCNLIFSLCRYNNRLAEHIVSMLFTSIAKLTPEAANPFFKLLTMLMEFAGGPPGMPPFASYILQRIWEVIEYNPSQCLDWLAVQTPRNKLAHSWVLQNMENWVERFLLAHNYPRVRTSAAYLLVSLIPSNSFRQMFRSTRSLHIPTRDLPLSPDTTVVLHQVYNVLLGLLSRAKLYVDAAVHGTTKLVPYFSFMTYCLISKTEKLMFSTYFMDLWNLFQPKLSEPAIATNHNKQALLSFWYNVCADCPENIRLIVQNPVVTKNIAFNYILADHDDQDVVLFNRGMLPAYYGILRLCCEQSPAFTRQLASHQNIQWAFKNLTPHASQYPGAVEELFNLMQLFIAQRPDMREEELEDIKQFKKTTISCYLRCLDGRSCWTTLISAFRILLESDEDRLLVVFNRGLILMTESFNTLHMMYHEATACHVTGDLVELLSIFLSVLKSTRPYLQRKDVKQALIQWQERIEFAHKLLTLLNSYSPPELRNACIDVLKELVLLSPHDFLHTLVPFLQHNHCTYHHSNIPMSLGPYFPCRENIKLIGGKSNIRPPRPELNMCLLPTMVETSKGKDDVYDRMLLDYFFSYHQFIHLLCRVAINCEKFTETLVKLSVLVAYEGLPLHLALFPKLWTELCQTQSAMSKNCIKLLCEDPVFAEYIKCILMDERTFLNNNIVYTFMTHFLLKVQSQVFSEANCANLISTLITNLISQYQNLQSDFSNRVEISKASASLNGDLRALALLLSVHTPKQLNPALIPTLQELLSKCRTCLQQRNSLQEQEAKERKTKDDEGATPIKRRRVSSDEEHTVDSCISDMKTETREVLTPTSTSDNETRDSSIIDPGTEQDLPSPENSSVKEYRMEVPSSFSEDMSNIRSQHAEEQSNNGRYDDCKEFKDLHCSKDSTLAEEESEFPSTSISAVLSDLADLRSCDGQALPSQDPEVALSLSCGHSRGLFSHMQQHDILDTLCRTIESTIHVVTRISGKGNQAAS

O=C(CCl)Nc1nnc(CC(F)(F)F)o1
inactive: [1] 0.146 | [2] -0.182 | [3] -0.0633 | [4] 0.00671 | [5] -0.0637
